A selection: hits, their analogues and other compounds. The true share with any hit is near 6.5%.
HCMV inh: human cytomegalovirus inhibition; HFF cells, HCMV-luciferase reporter, 72 h; hits give low values; activity change, negative = inhibition, % at 57.5 µM; hit rate 4.5% among 410,000; AID 1259415; in the data active means activity change below about -60%; inconclusive means no clear call, values can overlap the other calls; inactive means above about -39%
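Two compound doses tested in HFFs infected with HCMV-luciferase, MOI 1 PFU/cell, 72 h at 37C. Lysate luminescence read with OneGlo; data normalized against buffer-only and 10uM Salinomycin inhibitor controls.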
Vaccinia mCherry: inhibitors of vaccinia virus infection (mCherry reporter signal); Vaccinia virus mCherry reporter infection, fluorescence; Potency, µM (doses to about 36.5 µM), without a hit: at the top dose activity change, negative = inhibition, usual class: inhibitors; hit rate 0.63% among 310,000; AID 720579; calls by dose curve; tested in A549 cells; further: potency means the concentration at half of the fitted maximal effect; nearly all actives have a fitted effect of over 35% in size
Vaccinia Venus: vaccinia inhibition (Venus reporter); Vaccinia virus Venus reporter expression, fluorescence; Potency, µM (doses to about 36.5 µM), inactives show at the highest dose activity change, negative = inhibition, most hits filed as inhibitors; hit rate 0.46% among 330,000; AID 720580; calls by dose curve; tested in A549 cells; further: potency means the concentration at half of the fitted maximal effect; nearly all actives have a fitted effect of over 30% in size
Marburg entry inh: Marburg virus entry inhibition; Potency, µM (series often up to 37.8 µM), for inactives: at the highest dose activity change, negative = inhibition, hits mostly inhibitors; hit rate 1.8% among 300,000; Marburg virus pseudotyped entry inhibition, cell reporter; calls by dose curve; tested in HEK293 cells; further: potency means the concentration at half of the fitted maximal effect
LASV entry inh: blocks Lassa virus binding to or entry into cells. Lassa virus pseudotype entry inhibition, cell reporter. hit rate 1.2% among 300,000. Potency, µM (top dose mostly 37.9 µM), for inactives: at the highest dose activity change, negative = inhibition, usual class: inhibitors; calls by dose curve; tested in HEK293 cells; further: potency means the concentration at half of the fitted maximal effect; nearly all actives have a fitted effect of over 50% in size
FMDV inh: foot and mouth disease virus antiviral activity; hit rate 1.2% among 410,000; Potency, µM (highest dose often 57.9 µM), for inactives: at the top dose activity change, negative = inhibition, most hits filed as inhibitors; FMDV antiviral cell-based qHTS; calls by dose curve; tested in HEK293T cells; further: read-out not given here; potency means the concentration at half of the fitted maximal effect; nearly all actives have a fitted effect of over 45% in size
* = called active by the depositor; i = inactive; ? = inconclusive; / = no result shown; [ ] = another dose, or the depositor's remark. On the % scale 0 is the no-effect control and ±100 the full control effect.

SMILES | HCMV inh | Vaccinia mCherry | Vaccinia Venus | Marburg entry inh | LASV entry inh | FMDV inh
Cc1cnc(SCc2ccccn2)nc1C1CCCN(C(=O)c2cccc(-c3cccc(F)c3)c2)C1 (stereo unspecified) | / | 10µM* | ? | / | / | ?
CCOC(=O)N1CCN(Cc2nc3cc([N+](=O)[O-])ccc3n2CC)CC1 | 12 | / | / | / | / | -21%
CCc1c(C)sc(NC(=O)c2cc(-c3ccc(OC)c(OC)c3)on2)c1C#N | 10 | -17% | -11% | -13%[46.1 µM] | 16%[46.1 µM] | 0%
Cc1ccccc1CN1C(=O)c2ccccc2Sc2ccc(C(=O)NCc3cccs3)cc21 | ? | -4% | -6% | / | ? | -12%
O=C(Cn1cc(C(F)(F)F)ccc1=O)N/N=C/c1ccccc1O | -21 | 16µM* | -25% | / | / | 2%
CC1CCCCN1S(=O)(=O)c1ccc(C(=O)Nc2nnc(-c3ccncc3)o2)cc1 (stereo unspecified) | -71* | -19% | -18% | ? | ? | -19%
CC(C)(C)S(=O)N1C[C@@H]2CC(=O)C=C2[C@H]1CCO (stereo partly specified) | -2 | / | / | / | / | /
CCOC(=O)N[C@@H](Cc1cccnc1)C(=O)N1CCC[C@H]1C(=O)NCCc1ccccc1Cl | -19 | / | / | / | / | /
CCCCN(CC)CCCNC(=S)Nc1ccc2nc(N3CCN(CC)CC3)cc(C)c2c1 | -29 | -19% | -17% | 3.5µM* | ? | 0%
O=C(CSc1ccc(F)cc1)Nc1ccccc1Br | -61* | -14% | -1% | 4% | 0% | 46%
COc1ccc(N2CCN(CC(O)COC(c3ccc(F)cc3)c3ccc(F)cc3)CC2)cc1 (stereo unspecified) | -29 | / | / | / | / | -19%
COc1cccc(N2C(N)=NC(N)=NC2(C)C)c1 | -67* | / | ? | -26% | ? | -17%
CCCC(=O)N(C1CC(C)C(C#N)(C#N)C1(C#N)C#N)N(C)C (stereo unspecified) | -90* | i | -12% | ? | ? | 16µM*
Cc1cc(C(=O)COC(=O)c2n[nH]c3ccccc23)c(C)n1C | 115 | / | / | ? | ? | -39%
COc1ccc(N2CCN(C(c3ccccc3)c3nnnn3C(C)C)CC2)cc1 (stereo unspecified) | / | -11% | -18% | / | / | /
COc1ccc(N(CN2C(=O)[C@@H]3[C@@H](C2=O)[C@H]2C=C[C@@H]3C2)C(=O)c2ccco2)cc1 | / | / | / | 5% | / | /
Cc1sc2ncnc(N3CCC(C(=O)N(C)CC(=O)Nc4ccccc4Cl)CC3)c2c1C | -79* | -24% | -28% | ? | 10µM* | 22µM*
CN(Cc1ccco1)C(=O)c1cccc(S(=O)(=O)N2CCN(Cc3ccccc3)CC2)c1 | -12 | i | -5% | / | / | -23%
NC(=O)C1CCN(CC(O)CSc2ccccc2)CC1 (stereo unspecified) | 9 | / | / | / | / | 5%
O=C(N/N=C/c1cccs1)c1cccc(NC(=O)c2ccc(Cl)cc2)c1 | -97* | / | / | 4% | ? | /
Cc1cccc(N/C(N)=N/c2nc(C(F)(F)F)cc(=O)[nH]2)c1C | -104* | -15% | -9% | 5% | -7% | -18%
CCn1c2ccccc2c2cc(NC(=O)COC(=O)c3ccccc3F)ccc21 | -20 | 10µM* | ? | 2% | 11% | 0%
COc1ccccc1CNC(=O)CCNS(=O)(=O)c1ccc2c(c1)CCCC(=O)N2 | 8 | 5% | 6% | / | 18%[46.1 µM] | -24%
CC1CC(C)CN(S(=O)(=O)c2ccc(C(=O)N(C)Cc3ccccc3)cc2)C1 (stereo unspecified) | -65* | / | / | / | / | 0%
Cc1cccc(/C(N)=N/OC(=O)c2ccco2)c1 | 41 | / | 0% | ? | ? | 0%
SMILES | HCMV inh | Vaccinia mCherry | Vaccinia Venus | Marburg entry inh | LASV entry inh | FMDV inh
COc1ccccc1C1CN(Cc2cccn2-c2ncccn2)Cc2ccccc2O1 (stereo unspecified) | / | 0% | 9% | / | / | -19%
O=C(Nc1cccc(S(=O)(=O)N2CCOCC2)c1)c1cn(-c2ccccc2)nc1-c1ccc(F)cc1 | -23 | -7% | 3% | ? | -11% | 10%
O=C(CN1C(=O)c2ccccc2S1(=O)=O)c1ccc(F)c(F)c1 | ? | i | 0% | 10µM* | ? | ?
Cc1ccc(-c2nn(-c3ccccc3)cc2/C=N/NC(=O)c2ccc(Br)o2)cc1 | 22 | / | -15% | ? | -24% | 28µM*
O=C(Cn1ncc2c3ccccc3n(Cc3ccc(F)cc3)c2c1=O)N1CCC2(CC1)OCCO2 | / | / | -26% | 14µM* | ? | ?
CCN1CCOC(=O)C1CC(=O)Nc1cc(C)cc(C)c1 (stereo unspecified) | 14 | 4% | -6% | -7%[46.1 µM] | -2%[46.1 µM] | 7%
COc1cc(/C=C2\C(=O)ON=C2c2ccccc2)cc(Br)c1O | 16 | 4% | 51% | -2%[46.1 µM] | 0%[46.1 µM] | 10µM*
COc1ccc(C2=C/C(=C\c3cccc(OC(C)=O)c3)C(=O)O2)cc1 | -65* | / | / | -1% | 7% | 4%
Cc1cccc(Nc2nc3c(S(=O)(=O)c4ccccc4)nnn3c3ccccc23)c1 | 32 | i | 3% | 7% | -1% | -27%
C=C1C(=O)O[C@H]2[C@H]1[C@H](OC(=O)CC(=O)O[C@@H]1C[C@@H](C)[C@@H]3C=CC(=O)[C@@]3(C)[C@H]3OC(=O)C(=C)[C@H]13)C[C@@H](C)[C@H]1C=CC(=O)[C@]12C | -38 | ? | -27% | / | / | -19%
NNC(=O)c1[nH]c2ccc(Cl)cc2c1-c1ccccc1 | -97* | -27% | ? | ? | ? | -5%
N#C[C@H](c1ccccc1)C1CCN(S(=O)(=O)CCCCl)CC1 | -20 | / | / | / | / | /
CN(CCO)c1cc(N(C)CCO)c([N+](=O)[O-])cc1[N+](=O)[O-] | -35 | -9% | -9% | 8%[46.1 µM] | 11%[46.1 µM] | -2%
COC(=O)CCn1c(C)cc(C(=O)COc2ccccc2C(N)=O)c1C | 10 | -18% | -15% | ? | -32% | 16µM*
CC(C)c1ccc(S(=O)(=O)c2cc3cc(Br)ccc3oc2=O)cc1 | -12 | -8% | -1% | 11µM* | ? | ?
CCCCCCCc1cc2ccccc2c2c(C(=O)OCC)c(C(=O)OCC)c(C(=O)OCC)n12 | / | / | / | -5%[14.2 µM] | / | /
CCc1ccc(S(=O)(=O)c2nnn3c2nc(NCCc2ccccc2)c2sccc23)cc1 | -81* | -29% | -26% | / | ? | 9%
Cc1cccc(-n2c(SCC(=O)Nc3ccccc3C)nc3c(oc4ccccc43)c2=O)c1 | ? | -11% | -12% | -28%[46.1 µM] | / | -7%
Cc1cccc(OCCSc2nnc(-c3cccs3)o2)c1 | 25 | -14% | 1% | 13%[46.1 µM] | 15%[46.1 µM] | -11%
c1ccc2c(N3CCNCC3)cccc2c1 | 16 | -2% | -10% | 11µM* | -9% | -24%
C[C@]1(c2cnc(Nc3ccccc3)s2)CCC(=O)O1 | / | / | / | -10%[46.1 µM] | / | /
CCn1c(SCc2nc(-c3cccs3)no2)nnc1-c1c[nH]c2ccccc12 | ? | i | -9% | ? | 20µM* | 22µM*
Cc1ccc2nc3c(c(Nc4ccc(O)cc4)c2c1)CCC3 | ? | ? | -28% | / | / | -17%
